# Assay outcomes (PubChem)
# This is a sample that favours compounds with a hit; in the whole collection about 11% have one here.
# BAZ2B inh: BAZ2B (human) inhibition; AlphaScreen BAZ2B-H3K14Ac peptide displacement; Q9UIF8; 360,000 tested, 4.4% active; Potency, µM (series often up to 114 µM), without a hit: at the top dose activity change, negative = inhibition, actives largely listed as inhibitors; note: % is set by controls: 0 for no effect and ±100 for the full control effect; nearly all actives have a fitted effect of over 60% in size
#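 AlphaScreen luminescence quantifies BAZ2B engagement of H3K14Ac peptide; the protein and biotinylated peptide are both at 50 nM final, buffer PBS pH 7.4 with 0.01% Tween-20, all steps at room temperature.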
# JMJD2A Tudor inh: JMJD2A Tudor domain (human) inhibition; AlphaScreen JMJD2A-Tudor / H3K4me3 peptide binding; 390,000 tested, 4.4% active; Potency, µM (doses to about 114 µM), for the others: at the top dose activity change, negative = inhibition, actives largely listed as inhibitors; AID 504339; note: % is set by controls: 0 for no effect and ±100 for the full control effect; nearly all actives have a fitted effect of over 50% in size
# G9a inh: blocks human histone lysine methyltransferase G9a; Potency, µM (doses to about 102 µM), for the others: top-dose activity, negative = inhibition, most hits filed as inhibitors; G9a H3K9 monomethylation, AlphaScreen, 2 h; Q96KQ7; 350,000 tested, 8.8% active; note: % is set by controls: 0 for no effect and ±100 for the full control effect; nearly all actives have a fitted effect of over 75% in size
#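 Methyltransferase reactions run at room temperature for 2 h (20 nM enzyme, 500 nM biotin-H3K9 peptide, 20 uM SAM) after a 15 min compound preincubation; product detected by AlphaScreen beads and anti-H3K9me1 antibody.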
# PLK1 PBD inh: PLK1 (human) polo-box domain binding inhibition; P53350; Plk1 PBD binding of FITC phosphopeptide, fluorescence polarization; Potency, µM, without a hit: max response, negative = inhibition, most hits filed as inhibitors; 360,000 tested, 2.8% active; note: series mostly up to about 57 µM; % is set by controls: 0 for no effect and ±100 for the full control effect; nearly all actives have a fitted effect of over 65% in size
# VDR inh: inhibitors of human vitamin D receptor. P11473. VDR-SRC2-3 peptide fluorescence polarization, 2 h. Potency, µM, for inactives: max response, negative = inhibition, most hits filed as inhibitors. 400,000 tested, 0.93% active. AID 504847; note: % is set by controls: 0 for no effect and ±100 for the full control effect
#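 Inhibition of the VDR/SRC2-3 peptide interaction is quantified by fluorescence polarization. Compounds (23 nl, pintool) incubate with the reagents for 2 hours at ambient room temperature.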
# HP1b binding inh: blocks HP1-beta chromodomain binding to methylated histone tails; P83916; AlphaScreen HP1-beta / biotin-H3K9me3 peptide binding; Potency, µM (highest dose often 114 µM), inactives show at the top dose activity change, negative = inhibition, usual class: inhibitors; 390,000 tested, 0.56% active; AID 540317; note: nearly all actives have a fitted effect of over 70% in size
#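 HP1-beta protein (50 nM final) preincubated 30 min at room temperature with biotinylated H3(1-18)K9me3 peptide (50 nM) in PBS pH 7.4, 0.01% Tween-20, then compound added for 30 min. AlphaScreen streptavidin donor/nickel chelate acceptor beads (10 ug/mL final), 30 min dark, luminescence read.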
# Active calls of the source: *; ? = inconclusive; . = not tested or not shown; [ ] = remark or other dose. Calls come from the whole dose curve; as a rule, active = well fitted curve in the direction sought with a large enough effect; inconclusive = small, poorly fitted or top-dose-only effect, or another doubt; inactive = no such curve, though single readings can be large; an effect the other way counts as inactive or inconclusive. Potency is the fitted concentration of half-maximal effect.
SMILES,BAZ2B inh,JMJD2A Tudor inh,G9a inh,PLK1 PBD inh,VDR inh,HP1b binding inh
Cc1cccc(C)c1NC(=O)CNC(=O)c1cccnc1,-14%,-4%,79µM*,5%,11%,51%
O=C(COC(=O)CSc1ccccc1)NCCNC(=O)COC(=O)CSc1ccccc1,7%,-15%,?,-17%,-12%,15%
Cc1cc(C)cc(-n2ccnc2SCC(=O)Nc2nc3ccc(C)cc3s2)c1,-15%,-22%,-3%[59 µM],.,1%,5%[57 µM]
O=C(N[C@H](C(=O)O)c1ccccc1)C1CCC(Cn2cnc3ccccc3c2=O)CC1 (stereo partly drawn),-1%,3%,-8%,2%,6%,25%
COC(=O)C1=C(C)NC(=O)/C1=C\c1cc(C)n(-c2ccccc2)c1C,?,?,40µM*,2%,-14%,-15%
NNC(=S)NC1CCCCCCCCCCC1,32µM*,?,.,-6%,-12%,32%
Cc1cnc2c(c1SCC(=O)NCc1ccccc1Cl)c(=O)n(C)c(=O)n2C,-4%,-13%,2%[59 µM],.,13%,25%
O=C1OC(c2cccs2)=N/C1=C\c1ccc(-c2ccccc2Cl)o1,-36%,?,40µM*,-13%,8%,?
Cn1c(=O)c2[nH]c(=O)cnc2n(C)c1=S,-15%,-6%,50µM*,30µM*,-23%,-10%
O=C(NCc1ccc(F)cc1)C1CCN(c2cnccn2)CC1,-3%,25µM*,.,?,?,-14%
Oc1ccc(NCc2cccc(OCc3ccc(F)cc3)c2)cc1,-35%,40µM*,.,-11%,?,?
CC(=O)Nc1ccc(C(=O)NCC2CCCCC2)cc1,0%,3%,-9%[0.501 µM],3%,16%,39%
CCC(COC)Oc1cc(NCc2ccccc2)c2ncn(C(C)C)c2c1 (stereo not drawn),50µM*,50µM*,1%[0.501 µM],?,22µM*,-25%
Cc1cc(=O)oc2cc(OCC(=O)N3CCCC3)ccc12,.,-6%,.,-22%,-19%,30%
C=CCNC(=O)c1oc2ccc(S(=O)(=O)N(CC)CC)cc2c1C,-29%,-15%,?,9.5µM*,-19%,26%
COc1ccc([C@H]2[C@H](C(=O)OC(C)(C)C)N3N=Cc4ccccc4C3C23C(=O)c2ccccc2C3=O)cc1OC (stereo partly drawn),18µM*,?,?,?,-6%,-22%
O=S(=O)(c1ccc2ccccc2c1)N1CCN(C2CCN(Cc3ccccc3)CC2)CC1,28µM*,0.89µM*,5µM*,-5%,8%,-46%
Cc1sc(-n2cccc2)c(C(C)NC(=O)Nc2ccccc2Cl)c1C (stereo not drawn),-18%,?,3%[59 µM],.,4%,33%
O=C(NC1CCCC1)c1ccc2nc[nH]c2c1,0%,19%,1%[12.7 µM],-2%,10%,49%
CC(C)S(=O)(=O)C1=NSC2=NC(=O)/C(=C\c3ccc(-c4ccccc4)o3)C(=N)N21,?,-26%,?,30µM*,?,1%
O=S(=O)(c1cccc(F)c1)N1CCN(S(=O)(=O)c2ccc3c(c2)OCCO3)CC1,.,-19%,.,.,.,.
O=c1cnnc(Nc2ccc(Nc3ccccc3)cc2)[nH]1,-36%,?,40µM*,-9%,-4%,-8%
O=C(CSc1nnc([C@@H]2CCCN2)o1)c1ccc(Cl)cc1,-30%,?,40µM*,-14%,-29%,33%
CCOC(=O)c1[nH]c(C)c(/C(O)=C2\C(=O)C(=O)N(CCCN3CCOCC3)C2c2cccs2)c1C (stereo not drawn),-15%,-17%,.,-8%,-9%,28%
CC(C)c1ccc(CNC(=O)C(=O)Nc2nccs2)cc1,-5%,?,7.1µM*,-6%,-9%,11%
SMILES,BAZ2B inh,JMJD2A Tudor inh,G9a inh,PLK1 PBD inh,VDR inh,HP1b binding inh
COc1cccc(C2c3[nH]c4ccccc4c3CCN2Cc2cnc(C)s2)c1OC (stereo not drawn),25µM*,?,1%,-10%,-4%,-11%
N#CCCn1cc(/C=N/NC(=O)c2ccncc2)c(-c2ccc(F)cc2)n1,-6%,-21%,-5%,?,-5%,14%
CC(C)=CCC/C(C)=C/Cc1c(O)ccc(C(=O)/C=C/c2ccc(O)cc2)c1O,?,?,?,13%,-13%,-10%
CC1CCCCC1NC(=O)CSc1nncn1N (stereo not drawn),-8%,-18%[11.4 µM],5%[12.7 µM],21µM*,-7%,?
COC(=O)[C@@H](NC(=O)NCc1ccccc1Cl)C(C)C,-5%,2%,16%[12.7 µM],-6%,10%,20%
NC(=O)C1CCN(C2=C(Cl)C(=O)c3ccccc3C2=O)CC1,25µM*,-29%,11µM*,27µM*,?,?
COc1cccc(NC(=O)Nc2cccc(C(=O)O)c2)c1,1%,2%,12%,-8%,10%,46%
Cc1nc2sccn2c(=O)c1S(=O)(=O)Nc1cc(Cl)ccc1O,-23%,-5%,?,.,4%,22%
Brc1ccc(OCc2ccccc2)c(CNCc2ccncc2)c1,79µM*,?,-37%[0.0925 µM],-3%,-5%,14%
Cc1nc2cc(-c3ccccc3)nn2c(C)c1CCC(=O)NCc1ccco1,-37%,-21%,?,0%,7%,18%
CC(c1n[nH]c(=S)n1-c1ccc(F)cc1)N1CCCCC1 (stereo not drawn),-3%,?,35µM*,-16%,-1%,3%
CCCCCC/C(C)=C1/SC(=S)NC1=O,-9%[57.1 µM],-33%,?,24µM*,?,-27%
C=CC#CC[N+]1(CC#Cc2ccccc2)CCOCC1,?,40µM*,?,8%,40%,35µM*
CCN(CC)C(=O)CC(c1cc(OC)c(OC)c(OC)c1)c1c(OC)cc(OC)c2ccc(=O)oc12 (stereo not drawn),0%,-14%,7%[59 µM],-4%,-6%,4%
O=C(CCN1CCCC1)c1cccs1,25%,-3%,25µM*,11µM*,?,39%
CCc1nnc(NC(=O)c2ccc(S(=O)(=O)N(CCOC)CCOC)cc2)o1,28µM*,45µM*,4µM*,-3%,6%,42%
O=C(NC1CCCCC1)c1ccc(S(=O)(=O)c2ccccc2Cl)c([N+](=O)[O-])c1,-32%,.,?,.,.,.
CCc1ccc(NC(=O)Cn2c(=O)n(-c3ccc(OC)cc3)c(=O)c3ccc(C(=O)NCc4ccc(C)cc4)cc32)cc1,.,-4%,17%[59 µM],.,5%,60%
O=C(CCc1ccccc1)NNC(=O)c1cc(Cl)ccc1O,7%,-1%,.,4%,22%,36%
COc1cc2c(cc1OC)CN(Cc1ccccc1)CC2,0%,-7%,.,4%,7%,38%
